The results in this text go back to PubChem BioAssay AID1159580 (chemical genetic matrix, 2015).

The test can be described thus: chemical genetic growth profiling, strain panel (AID 1159580).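 Also: tested at 20 µM; growth read once vehicle control cultures reached saturation at 30 °C; 1 = growth at the plate median or of vehicle wells.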 The note with it: S. cerevisiae deletion strains, growth OD.
Setting [1] is: locus YHR030C, strain SLT2, stronger effect = lower value.
[2] abbreviates: locus YHR079C, strain IRE1, stronger effect = lower value.
Setting [3] is: locus YJL095W, strain BCK1, stronger effect = lower value.
[4] abbreviates: locus YJR066W, strain TOR1, stronger effect = lower value.
The mark [5] stands for this setting: locus YLR113W, strain HOG1, stronger effect = lower value.
Setting [6] is: locus YNL183C, strain NPR1, stronger effect = lower value.
The mark [7] stands for this setting: locus YOR231W, strain MKK1, stronger effect = lower value.
Setting [8] is: locus YPL256C, strain CLN2, stronger effect = lower value.
Where [9] appears, read: locus YAL040C, strain CLN3, stronger effect = lower value.
Where [10] appears, read: locus YCL061C, strain MRC1 (second series), stronger effect = lower value.
Setting [11] is: locus YDR150W, strain NUM1, stronger effect = lower value.
The mark [12] stands for this setting: locus YDR363W, strain ESC2, stronger effect = lower value.
[13] abbreviates: locus YER002W, strain NOP16, stronger effect = lower value.
Setting [14] is: locus YGR078C, strain PAC10, stronger effect = lower value.
[15] abbreviates: locus YJR075W, strain HOC1, stronger effect = lower value.
Setting [16] is: locus YNL128W, strain TEP1, stronger effect = lower value.
Where [17] appears, read: locus YNL153C, strain GIM3, stronger effect = lower value.
[18] abbreviates: locus YNL175C, strain NOP13, stronger effect = lower value.
Where [19] appears, read: locus YNL197C, strain WHI3, stronger effect = lower value.
Where [20] appears, read: locus YNL224C, strain SQS1, stronger effect = lower value.
[21] abbreviates: locus YOR083W, strain WHI5 (second series), stronger effect = lower value.
Setting [22] is: locus YPL055C, strain LGE1, stronger effect = lower value.
The mark [23] stands for this setting: locus YPL241C, strain CIN2, stronger effect = lower value.
[24] abbreviates: locus YGR229C, strain SMI1, stronger effect = lower value.
Setting [25] is: locus YMR263W, strain SAP30, stronger effect = lower value.
The mark [26] stands for this setting: locus YNL322C, strain KRE1, stronger effect = lower value.
Setting [27] is: locus YMR307W, strain GAS1, stronger effect = lower value.

Structures are written as SMILES. The campaign covered roughly 5,500 compounds. About 2,000 (36%) were called active. Inconclusive results (about 18%) are left out. Some of the results follow. A number with no mark means an inactive call. Rule as the data show it: active = normalized growth mostly below about 0.91 (no sharp cut-off); inconclusive = no clear call, values can overlap the other calls; inactive = mostly above about 0.92.

As to `COC(=O)C(OC(C)=O)[C@H]1C(C)(C)C(OC(C)=O)[C@@H]2CC3=C4CC(=O)O[C@@H](c5ccoc5)[C@]4(C)CCC3[C@@]1(C)C2=O` (some centres not stated), the normalized growth by setting is: under setting [1], 0.961; under setting [2], 0.967; under setting [3], 0.979; under setting [4], 0.917; under setting [5], 0.99; under setting [6], 0.932. Moreover, the normalized growth was 0.989 under setting [7] and 0.951 under setting [8].
`CN(N=O)c1cc(O)ccc1O`: the normalized growth by setting is: under setting [9], 0.98; under setting [10], 0.99; under setting [11], 1; under setting [12], 0.975; under setting [13], 1; under setting [14], 0.988. Besides, the normalized growth by setting is: under setting [15], 0.989; under setting [16], 0.993; under setting [17], 1.02; under setting [18], 0.983; under setting [19], 1.01; under setting [20], 0.991. In addition, the normalized growth is, setting by setting: under setting [21], 0.991; under setting [22], 0.972; under setting [23], 0.987.
Consider `CCC(NC(C)C)C(O)c1ccc(O)c(O)c1` (configuration not stated), for which the normalized growth under setting [9] was 1; the normalized growth under setting [10] was 0.992; the normalized growth under setting [12] was 1.02; the normalized growth under setting [13] is 1.01; the normalized growth under setting [14] was 1.02; the normalized growth under setting [24] was 0.976. In addition, the normalized growth is 1.01 under setting [1]; 0.97 under setting [2]; 0.982 under setting [3]; 0.954 under setting [4]; 0.99 under setting [5]; 1.02 under setting [25]. In addition, the normalized growth runs as follows: under setting [17], 1; under setting [18], 1.02; under setting [6], 0.923; under setting [19], 1.02; under setting [20], 1.01; under setting [26], 0.992. The normalized growth reads like this: under setting [21], 1.03; under setting [7], 0.982; under setting [23], 0.991; under setting [8], 0.96.
Take `CN(N=O)c1ccc(O)c(O)c1`: the normalized growth by setting is: (locus YAL013W, strain DEP1, stronger effect = lower value) 0.957; under setting [9], 0.997; under setting [10], 0.946; under setting [11], 0.934 (active); under setting [12], 0.928; under setting [13], 0.974. Also, the normalized growth is, setting by setting: under setting [14], 0.972; under setting [15], 0.93; under setting [25], 0.998; under setting [18], 0.976; under setting [19], 0.964; under setting [20], 0.994. Further, the normalized growth under setting [21] was 0.98 and the normalized growth under setting [22] was 0.993.
As for `CC(C)C[C@H](NC(=O)[C@@H](O)[C@H](N)Cc1ccccc1)C(=O)O`, the normalized growth was 1.05 under setting [9]; 1.01 under setting [10]; 1.03 under setting [11]; 0.994 under setting [12]; 1.02 under setting [13]; 0.998 under setting [14]. The normalized growth is 1.03 under setting [17]; 0.997 under setting [18]; 0.996 under setting [19]; 1.01 under setting [20]; 0.989 under setting [21]; 1.02 under setting [22].
`CC(C)CC(NC(=O)C(Cc1ccccc1)NC(=O)CNC(=O)CNC(=O)C(N)Cc1ccc(O)cc1)C(=O)O` (configuration not stated): the normalized growth was 0.858 (locus YBR021W, strain FUR4, stronger effect = lower value); 0.95 (locus YBR229C, strain ROT2, stronger effect = lower value); 0.979 (locus YCL029C, strain bik1, stronger effect = lower value); 0.956 (locus YDL035C, strain GPR1, stronger effect = lower value); 1.01 (locus YDL074C, strain BRE1, stronger effect = lower value); 1.02 (locus YDL101C, strain DUN1, stronger effect = lower value). For the same compound, the normalized growth is, setting by setting: (locus YDL185W, strain tfp1, stronger effect = lower value) 0.973; (locus YDL192W, strain arf1, stronger effect = lower value) 0.995; (locus YDR101C, strain arx1, stronger effect = lower value) 0.976; under setting [11], 0.989; (locus YDR162C, strain NBP2, stronger effect = lower value) 0.951; (locus YDR318W, strain mcm21, stronger effect = lower value) 0.991. The normalized growth was 0.978 (locus YDR388W, stronger effect = lower value); 1.01 (locus YDR502C, strain sam2, stronger effect = lower value); 0.987 (locus YEL061C, strain CIN8, stronger effect = lower value); 0.988 (locus YER110C, stronger effect = lower value); 1.01 (locus YER155C, strain BEM2, stronger effect = lower value); 0.989 (locus YER167W, strain BCK2, stronger effect = lower value). The normalized growth was 0.999 (locus YGL078C, strain dbp3, stronger effect = lower value); 1 (locus YGL086W, strain mad1, stronger effect = lower value); 1 (locus YGL248W, strain PDE1, stronger effect = lower value); 0.96 (locus YGR135W, strain pre9, stronger effect = lower value); 0.963 under setting [24]; 1.07 (locus YGR252W, strain gcn5, stronger effect = lower value). Besides, the normalized growth reads like this: under setting [1], 0.984; (locus YHR079C, strain IRE1 (second series), stronger effect = lower value) 0.996; (locus YHR094C, strain hxt1, stronger effect = lower value) 0.982; (locus YHR129C, strain ARP1, stronger effect = lower value) 0.998; (locus YHR200W, strain rpn10, stronger effect = lower value) 0.994; (locus YIL066C, strain RNR3, stronger effect = lower value) 0.948. Besides, the normalized growth was 1.28 (locus YIL073C, strain SPO22, stronger effect = lower value); 0.993 (locus YIL125W, strain kgd1, stronger effect = lower value); 1 (locus YIR030C, strain dcg1, stronger effect = lower value); 1.06 under setting [3]; 0.987 (locus YJL134W, strain LCB3, stronger effect = lower value); 1.01 (locus YJL168C, strain set2, stronger effect = lower value). The normalized growth by setting is: (locus YJL187C, strain SWE1 (second series), stronger effect = lower value) 1.03; (locus YJR043C, strain POL32, stronger effect = lower value) 0.976; (locus YKL009W, strain mrt4, stronger effect = lower value) 1.01; (locus YKL068W, stronger effect = lower value) 0.989; (locus YKL085W, strain MDH1 (second series), stronger effect = lower value) 0.99; (locus YKL085W, strain MDH1, stronger effect = lower value) 0.99. For the same compound, the normalized growth is, setting by setting: (locus YKL190W, strain CNB1, stronger effect = lower value) 1; (locus YKR001C, strain vps1, stronger effect = lower value) 1.01; (locus YLR039C, strain RIC1, stronger effect = lower value) 1.38 [resistant] (active); (locus YLR058C, strain SHM2, stronger effect = lower value) 0.981; (locus YLR102C, strain apc9, stronger effect = lower value) 0.994; (locus YLR262C, strain YPT6, stronger effect = lower value) 1.46 [resistant] (active). In addition, the normalized growth is, setting by setting: (locus YLR268W, strain sec22, stronger effect = lower value) 1.01; (locus YLR330W, strain CHS5, stronger effect = lower value) 0.986; (locus YLR342W, strain FKS1 (second series), stronger effect = lower value) 0.889; (locus YLR371W, strain rom2, stronger effect = lower value) 0.988; (locus YLR418C, strain cdc73, stronger effect = lower value) 1; (locus YML016C, strain PPZ1, stronger effect = lower value) 0.975. Further, the normalized growth reads like this: (locus YML032C, strain rad52, stronger effect = lower value) 0.97; (locus YML124C, strain tub3, stronger effect = lower value) 0.998; (locus YMR078C, strain ctf18, stronger effect = lower value) 0.986; (locus YMR223W, strain ubp8, stronger effect = lower value) 0.988; under setting [27], 1.01; (locus YNL067W, strain RPL9B, stronger effect = lower value) 1.05. For the same compound, the normalized growth reads like this: under setting [16], 0.969; (locus YNL233W, strain BNI4, stronger effect = lower value) 1.04; (locus YNL250W, strain rad50, stronger effect = lower value) 0.981; (locus YNL271C, strain bni1, stronger effect = lower value) 0.988; (locus YNL298W, strain CLA4, stronger effect = lower value) 0.979; (locus YNL307C, strain MCK1, stronger effect = lower value) 0.987. Also, the normalized growth under setting [26] was 0.997; the normalized growth (locus YNR052C, strain pop2, stronger effect = lower value) was 0.981; the normalized growth (locus YOL012C, strain htz1) is 0.972; the normalized growth (locus YOL147C, strain pex11, stronger effect = lower value) is 0.993; the normalized growth (locus YOR061W, strain CKA2, stronger effect = lower value) was 0.961; the normalized growth (locus YOR069W, strain VPS5, stronger effect = lower value) is 0.99. Besides, the normalized growth (locus YOR136W, strain idh2, stronger effect = lower value) is 1.02; the normalized growth (locus YOR144C, strain elg1, stronger effect = lower value) is 0.995; the normalized growth (locus YOR184W, strain ser1, stronger effect = lower value) was 0.996; the normalized growth (locus YOR316C, strain cot1, stronger effect = lower value) was 0.989; the normalized growth under setting [22] was 0.988; the normalized growth under setting [23] is 0.985. Further, the normalized growth (locus YPR119W, strain clb2, stronger effect = lower value) is 0.992; the normalized growth (locus YPR141C, strain kar3, stronger effect = lower value) was 0.991; the normalized growth (locus YPR163C, strain tif3, stronger effect = lower value) was 0.979; the normalized growth (locus YPR167C, strain met16, stronger effect = lower value) is 0.997; the normalized growth (strain wtn01, stronger effect = lower value) was 0.987.
With `CC(C)C[C@H](NC(=O)[C@H](O)[C@H](N)Cc1ccccc1)C(=O)O`, the normalized growth under setting [9] was 0.978; the normalized growth under setting [10] is 1; the normalized growth under setting [12] is 1.03; the normalized growth under setting [13] was 1.03; the normalized growth under setting [24] was 1; the normalized growth under setting [25] was 0.994. Besides, the normalized growth is 0.986 under setting [27]; 0.981 under setting [16]; 0.986 under setting [17]; 0.999 under setting [18]; 1 under setting [19]; 0.99 under setting [20]. Further, under setting [21], the normalized growth was 1.03.
